Source: PubChem BioAssay (several laboratories)
Only some compounds are listed: those with a hit (about 4.5% of all), similar ones and a draw of the others.
Rpn11 inh: Rpn11 (PSMD14) deubiquitinase inhibitors, primary screen, biochemical, fluorescence polarization, uHTS; 26S proteasome non-ATPase regulatory subunit 14 (Homo sapiens), O00487; hit rate 0.59% among 360,000; inhibition, % at 20 µM; human 26S proteasome, Ub4-pepOG fluorescence polarization; 20S core pre-blocked with epoxomicin;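 active = inhibition at 20 µM, scaled to each plate's controls, above about 33%, limit read from the data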
EBNA-1 inhibitor: EBNA-1 DNA-binding inhibitors, primary screen, biochemical, fluorescence polarization; inhibition, % at 14.8 µM; hit rate 0.34% among 300,000; AID 1950, 2009; in the data active = inhibition above about 28%
TPT1 inhibitor: Candida albicans TPT1 enzyme inhibitors, primary screen, biochemical, fluorescence polarization; tRNA 2'-phosphotransferase TPT1 (Candida albicans SC5314); recombinant caTPT1, FP RNA substrate dephosphorylation; inhibition, % at 5 µM; hit rate 0.81% among 300,000; AID 1962, 2009;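 active = inhibition above the mean of all tested compounds plus 3 SD, set per screening campaign, cut at about 24% in these data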;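 note: plate controls were DMSO alone for no effect and ferristatin control at 100 nM for full effect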
dFosB act-1: activators of delta FosB homodimer, primary screen, biochemical, fluorescence polarization, TAMRA-CDK5 oligo, single point | purified delta FosB; percent of positive-control signal above neutral wells | hit rate 0.99% among 340,000 | Protein FosB (Mus musculus), P13346 | activation, % at 25 µM;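 active = mean activation above about 17%, with every replicate also reaching it, limit read from the data, passing the limit was not always enough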
GRIN3A LBD mod: binders of NR3A ligand-binding domain, primary screen, biophysical, differential scanning fluorimetry, uHTS; NR3A LBD differential scanning fluorimetry, Tm shift; 0% = protein alone, 100% = glycine-bound protein; Glutamate receptor ionotropic, NMDA 3A (GRIN3A) ligand-binding domain; Tm shift relative to glycine control, % at 25 µM; AID 1259313, 2017; hit rate 2.5% among 340,000;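 active = melting temperature shift of at least 10% of the positive control shift, at one fixed dose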
ZTA counter: blocks Epstein-Barr virus ZTA, an EBNA-1 counter-screen. P03206. ZTA-DNA binding, fluorescence polarization. inhibition, % at 11 µM. hit rate 0.15% among 320,000. AID 2234; in the data active = inhibition above about 33%
Target sequence (P03206 whole entry, looked up): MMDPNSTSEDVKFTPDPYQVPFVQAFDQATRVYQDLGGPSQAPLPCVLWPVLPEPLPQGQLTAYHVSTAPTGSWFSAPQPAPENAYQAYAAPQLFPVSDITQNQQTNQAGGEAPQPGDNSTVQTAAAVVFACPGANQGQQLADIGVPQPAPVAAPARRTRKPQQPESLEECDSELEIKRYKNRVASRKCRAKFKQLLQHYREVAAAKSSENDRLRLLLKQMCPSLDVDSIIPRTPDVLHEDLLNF
dFosB act-2: activators of mouse delta FosB DNA binding, confirmation, biochemical, fluorescence polarization, TAMRA-CDK5 oligo, cherry-picked samples. shares compounds with dFosB act-1. purified delta FosB; normalised: neutral wells 0, positive control 100. activation, % at 24.9 µM. 2,400 tested, under 10 active. AID 588690, 2011;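 active = highest replicate activation at or above 34% and every replicate reaching that threshold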;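 note: higher polarization means more probe DNA bound by delta FosB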
The depositor's hits bear a star; x = not tested or not shown.

SMILES	Rpn11 inh	EBNA-1 inhibitor	TPT1 inhibitor	dFosB act-1	GRIN3A LBD mod	ZTA counter	dFosB act-2
COc1cccc(NC(=O)COC(=O)C2CC2)c1	-4	x	x	2	-1	x	x
COc1ccc(N2C(=O)CC2(C#N)c2ccc(OCc3ccccc3)cc2)cc1 (stereo unspecified)	6	7	-3	-4	-1	-16	x
CC1(C)CC(N=c2cc(-c3ccccc3)oc3ccc(Cl)cc23)CC(C)(C)N1	-1	x	x	40*	-4	x	-3
Cc1ccc(S(=O)(=O)NCCC(=O)NC2CCCCCC2)cc1	-2	x	x	2	0	x	x
COc1ccc(C(=O)NCCNc2nc3cc(C)c(C)cc3cc2C)cc1	-1	-8	3	25*	-2	0	4
Cc1cc(C)n(-c2ccc(C(=O)NC3CCCCC3)cc2)n1	2	-5	1	2	0	-1	x
Cc1cc(C(=O)N/N=C/c2cc(Br)cc(Br)c2OC(=O)c2cccc(F)c2)n[nH]1	39	-21	-1	53*	6	-1	4
Cc1nn(Cc2ccc(Cl)cc2)c(C)c1NC(=O)c1cc(-c2ccc3c(c2)OCO3)on1	5	7	0	58*	2	-11	7
Cc1cc(C)cc(NC(=O)CSc2nc(CSc3ccc(Cl)cc3)cc(=O)[nH]2)c1	-3	16	3	2	-10	27	x
Cc1ccc(Sc2ncnc(N)c2[N+](=O)[O-])cc1	-1	-19	-2	4	2	0	x
COc1ccc(/C(C)=N/OC/C(O)=C(\C#N)c2nc3ccccc3[nH]2)cc1OC	14	-3	7	15	-2	-12	x
COc1ccc2cc(C#N)c(SCC(=O)NNC(=O)Cc3ccccc3)nc2c1	7	-8	1	68*	-1	0	1
Cc1cccc(OCC(=O)Nc2cccc(O)c2)c1	4	12	-3	0	-26	-6	x
CC(C)CNC(=O)NC(=O)COC(=O)c1cc([N+](=O)[O-])ccc1NCc1ccccc1Cl	x	5	-1	x	x	-22	x
Cc1ccn2c(NC3CCCCC3)c(C)nc2c1	3	-17	-1	-6	2	-12	x
CCCCN(CC)CCNC(=S)Nc1ccc2nc(N3CCN(C)CC3)cc(C)c2c1	3	-14	2	21*	x	-7	-3
CC(=O)NC(NC(=S)Nc1ccc(S(N)(=O)=O)cc1)C(Cl)(Cl)Cl (stereo unspecified)	4	12	-1	-3	-1	9	x
C/C(=N/NC(=O)c1cccs1)c1ccc(NC(=O)COc2ccc(Cl)cc2)cc1	0	4	-1	32*	3	-2	5
Cc1ccc(NC(=O)CCC(=O)NNS(=O)(=O)c2ccc(Cl)cc2)cc1C	2	x	x	6	0	x	x
CC(C)(C)OC(=O)N[C@@H](Cc1ccccc1)c1nnc(SCC(=O)c2ccc(Cl)cc2)o1	-2	16	2	44*	3	-1	7
COc1ccc(CNS(=O)(=O)c2ccc(S(=O)(=O)N3CCCCC3)cc2)cc1	1	-1	1	41*	-3	-3	1
S=C(NCCc1ccccc1)Nc1c(Cl)cccc1Cl	10	1	-5	-8	1	-8	x
O=C(Nc1ccc(Br)cc1)c1cc(-c2ccc3c(c2)OCO3)on1	-1	-15	4	25*	0	9	0
